The results in this text go back to PubChem BioAssay (Tox21).

Assay [1] in a line: qHTS assay to identify small molecule agonists of the hypoxia (HIF-1) signaling pathway - cell viability counter screen (AID 1224844; calls by dose curve; note: nearly all actives have a fitted effect of over 50% in size; note: potency is the fitted concentration of half-maximal effect). In outline:
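Tox21 10K compounds were added to HRE-bla ME-180 cells (0.5% dialyzed FBS) and incubated 17 hrs at 37C; ATP-based CellTiter-Glo luminescence then reported cell viability in the same wells.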
(Quantitative high-throughput screening tests each substance at several concentrations.)

Assay [2] in a line: qHTS assay to identify small molecule agonists of H2AX - cell viability counter screen (AID 1224847; calls by dose curve; note: nearly all actives have a fitted effect of over 30% in size; note: potency is the fitted concentration of half-maximal effect). In outline:
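Cytotoxicity counter screen in wild-type CHO-K1 cells: a 3 hr compound treatment at 37C across 15 concentrations, followed by CellTiter-Glo luminescence to gauge viable cells.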

Assay [3] in a line: qHTS RealTime-Glo MT Cell Viability Assay in HepG2 cells - 24 hour (AID 1224867). Note: nearly all actives have a fitted effect of over 50% in size. Note: potency is the fitted concentration of half-maximal effect. An outline of the steps: (§1)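 Viability was tracked continuously by NanoLuc luminescence from prosubstrate reduced by living HepG2 cells, at successive time points over 40 h of compound exposure. Cells with reagent were preincubated 5 h at 37 °C before compound addition.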
A short description of assay [4]: qHTS RealTime-Glo MT Cell Viability Assay in HEK293 cells - 32 hour (AID 1224868). Note: nearly all actives have a fitted effect of over 50% in size. Note: potency is the fitted concentration of half-maximal effect. An outline of the steps:
(§2)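 Viability tracked continuously by luminescence as live cells reduce a prosubstrate for NanoLuc; HEK293 cells preincubated 5 h, compound-treated at 37 C, and read at 0, 8, 16, 24, 32 and 40 h.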

Assay [5] can be described thus: A CellTox Green Cytotoxicity Assay to monitor cytotoxicity in HEK293 cells - 0 hour (AID 1224869). Note: % is set by controls: 0 for no effect and ±100 for the full control effect; nearly all actives have a fitted effect of over 50% in size. An outline of the steps: (§3)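 Cytotoxicity was tracked continuously in HEK293 cells by a DNA-binding dye excluded from viable cells. Compounds were transferred in DMSO 5 h after seeding; fluorescence was recorded at intervals up to 40 h.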
Assay [6] in a line: qHTS RealTime-Glo MT Cell Viability Assay in HepG2 cells - 40 hour (AID 1224870). Note: nearly all actives have a fitted effect of over 50% in size. Note: potency is the fitted concentration of half-maximal effect. An outline of the steps: (§4)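 HepG2 cells mixed with RealTime-Glo MT reagents (NanoLuc plus cell-permeant prosubstrate) were seeded at 600 cells/well, incubated 5 h at 37 C/5% CO2, then pinned with compounds in DMSO; nonlytic luminescence tracked viability during 40 h treatment.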
Assay [7] can be described thus: A CellTox Green Cytotoxicity Assay to monitor cytotoxicity in HEK293 cells - 40 hour (AID 1224871). Note: nearly all actives have a fitted effect of over 45% in size. Note: potency is the fitted concentration of half-maximal effect. An outline of the steps: as §3
The nature of assay [8]: qHTS RealTime-Glo MT Cell Viability Assay in HEK293 cells - 16 hour (AID 1224872). Note: nearly all actives have a fitted effect of over 50% in size. Note: potency is the fitted concentration of half-maximal effect. An outline of the steps: as §2
Assay [9] in a line: qHTS RealTime-Glo MT Cell Viability Assay in HepG2 cells - 8 hour (AID 1224873). Note: nearly all actives have a fitted effect of over 55% in size. Note: potency is the fitted concentration of half-maximal effect. In outline:
as §4

The nature of assay [10]: qHTS RealTime-Glo MT Cell Viability Assay in HEK293 cells - 40 hour (AID 1224874). For max response: % is set by controls: 0 for no effect and ±100 for the full control effect. Note: nearly all actives have a fitted effect of over 50% in size. Note: potency is the fitted concentration of half-maximal effect. Particulars: RealTime-Glo luminescence; max response: active compounds read low. In outline: (§5)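 Nonlytic bioluminescent viability monitoring. HEK293 at 600 cells/well with reagent; 5 h settle; compound transfer by pintool; plates held at 37 C and read at set time points.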
A short description of assay [11]: A CellTox Green Cytotoxicity Assay to monitor cytotoxicity in HepG2 cells - 16 hour (AID 1224876). Note: nearly all actives have a fitted effect of over 45% in size. Note: potency is the fitted concentration of half-maximal effect. In outline: (§6)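 Real-time, homogeneous cytotoxicity readout: dead-cell DNA staining by CellTox Green in HepG2 monolayers, fluorescence measured at timed intervals up to 40 h of continuous compound exposure.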
Assay [12] in a line: qHTS RealTime-Glo MT Cell Viability Assay in HepG2 cells - 32 hour (AID 1224877). Note: nearly all actives have a fitted effect of over 55% in size. Note: potency is the fitted concentration of half-maximal effect. An outline of the steps:
as §1

The nature of assay [13]: A CellTox Green Cytotoxicity Assay to monitor cytotoxicity in HepG2 cells - 40 hour (AID 1224879). Note: nearly all actives have a fitted effect of over 40% in size. Note: potency is the fitted concentration of half-maximal effect. An outline of the steps:
as §6

Assay [14] can be described thus: qHTS RealTime-Glo MT Cell Viability Assay in HEK293 cells - 0 hour (AID 1224880). Note: top concentration of the series differs between compounds; % is set by controls: 0 for no effect and ±100 for the full control effect; nearly all actives have a fitted effect of over 45% in size. An outline of the steps: as §5
Assay [15] is described as follows: qHTS assay to identify small molecule agonists of H2AX (AID 1224845; active = well fitted activation curve with a large enough effect in the signal ratio in the repeat runs, not every such curve was filed as active; the % refers to the signal ratio; note: % is set by controls: 0 for no effect and ±100 for the full control effect). An outline of the steps: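 Wild-type CHO-K1 cells plated overnight, then exposed 3 hr at 37C to compounds at 15 concentrations (0.76% DMSO). Lysed, then HTRF anti-pH2AX(S139)-cryptate/anti-H2AX-d2 detection after 24 hr at room temperature; emissions 665 and 620 nm.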
Assay [16] can be described thus: qHTS assay to identify small molecule agonists of the hypoxia (HIF-1) signaling pathway (AID 1224846; active = well fitted activation curve with a large enough effect in the signal ratio in the repeat runs, not every such curve was filed as active; the % refers to the signal ratio; note: % is set by controls: 0 for no effect and ±100 for the full control effect). In outline: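 Steps: seed ME-180 HRE-bla cells (2,000/well, 0.5% dialyzed FBS); incubate 5 hrs at 37C; pin-transfer compounds or DMSO; incubate 17 hrs; add LiveBLAzer B/G substrate CCF4-AM; measure reporter activation by FRET.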
The nature of assay [17]: qHTS assay to identify small molecule antagonists of the estrogen related receptor (ERR) signaling pathway from Tox21 library (AID 1224848). In outline: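 Cells: ERR line, 2,000/well; 6 h preincubation 37 C/5% CO2. Cpd in DMSO via pin tool; 18 h, 37 C. ONE-Glo, 30 min RT, luminescence.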
Assay [18] is described as follows: qHTS assay to identify small molecule agonists of the estrogen related receptor (ERR) signaling pathway from Tox21 library (AID 1224849; calls by dose curve; note: % is set by controls: 0 for no effect and ±100 for the full control effect; nearly all actives have a fitted effect of over 15% in size). The following applies: ERR reporter cell line, ONE-Glo luciferase, 18 h; at 92.4 µM (top of the series) unless noted. An outline of the steps: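 Agonist signal is luciferase luminescence from an ERR reporter cell line treated 18 h at 37 C with DMSO-dissolved compounds, read 30 min after ONE-Glo addition at room temperature.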

The nature of assay [19]: A CellTox Green Cytotoxicity Assay to monitor cytotoxicity in HepG2 cells - 24 hour (AID 1224878). Note: nearly all actives have a fitted effect of over 45% in size. Note: potency is the fitted concentration of half-maximal effect. In outline: as §6
Assay [20] in a line: A CellTox Green Cytotoxicity Assay to monitor cytotoxicity in HEK293 cells - 24 hour (AID 1224875). For activity change: % is set by controls: 0 for no effect and ±100 for the full control effect. Note: nearly all actives have a fitted effect of over 45% in size. Note: potency is the fitted concentration of half-maximal effect. In outline:
as §3

Values without a mark were called inactive. Inconclusive results are not listed. The source made the active and inactive calls. Unless noted, calls come from the whole dose curve; as a rule, active = well fitted curve in the direction sought with a large enough effect in the repeat runs; inconclusive = weak or mixed curves; inactive = no such curve, though single readings can be large; an effect the other way counts as inactive or inconclusive.

Take `CCC(C)c1cccc(C(C)CC)c1O` (stereo not drawn): the Potency entry in assay [1], in assay [3], in [4], in [5], in assay [6] and in assay [8] was “inactive” throughout. Also, the Potency result in [9], in [12] and in assay [14] was “inactive” in each case. In addition, the Potency in assay [2] is 35.7 µM (active); in assay [7] it was 27.5 µM (active); in [11], 17.4 µM (active); in [13], 19.5 µM (active). Moreover, in assay [10], the max response was -7.36%.

Regarding `CCC(OC(C)=O)C(CC(C)NC)(c1ccccc1)c1ccccc1` (stereo not drawn), the Potency entry in assay [15], in [16] and in assay [5] was “inactive” in each case. Besides, the Potency in assay [2] is 128 µM (active); in assay [17], 69.2 µM (active); in [4], 55.4 µM (active); in assay [6] it was 62.2 µM (active); in [7], 62.2 µM (active); in assay [8], 49.4 µM (active). In addition, the Potency in assay [10] is 49.4 µM (active); in assay [11], 62.2 µM (active); in assay [19] it was 55.4 µM (active); in assay [13] it was 55.4 µM (active). Besides, the activity change, positive = activation in assay [18] is -58.4%.

`BrCC(Br)(Br)Br`: the Potency result in assay [15], in assay [16], in assay [2], in assay [3], in assay [5] and in assay [6] was “inactive” each time. Besides, the Potency result in assay [9], in [20], in [11], in assay [12], in assay [19] and in assay [13] was “inactive” throughout. In addition, in assay [14], the Potency entry was “inactive”. Further, the activity change, positive = activation in assay [18] is 15.6%. In addition, the Potency in assay [4] was 45.3 µM (active); in assay [8], 25.5 µM (active); in assay [10], 45.3 µM (active).

Regarding `CCCCCON=O`, the Potency entry in [15], in assay [16], in [2], in [3], in [4] and in assay [6] was “inactive” in each case. The Potency result in assay [7], in assay [8], in assay [9], in assay [11], in assay [12] and in assay [19] was “inactive” in each case. Further, the Potency entry in assay [13] and in assay [14] was “inactive” in each case. Also, in assay [18], the activity change, positive = activation is -5.1%. The max response in assay [10] is 1.89%.

As to `Nc1ccccc1-c1ccccc1`, the Potency result in assay [15], in assay [16], in [2], in assay [3], in assay [4] and in assay [5] was “inactive” throughout. The Potency entry in [6], in assay [8], in [9], in [11], in [12] and in assay [19] was “inactive” in each case. Further, the Potency entry in assay [13] and in assay [14] was “inactive” throughout. Further, the Potency in assay [17] was 27.1 µM (active). In addition, in assay [18], the activity change, positive = activation is -40.4%. In addition, the max response in assay [10] is -12.7%.

For the compound `CC[C@H](C)[C@H]1O[C@]2(C=C[C@@H]1C)C[C@@H]1C[C@@H](C/C=C(\C)[C@@H](O[C@H]3C[C@H](OC)[C@@H](O[C@H]4C[C@H](OC)[C@@H](NC)[C@H](C)O4)[C@H](C)O3)[C@@H](C)/C=C/C=C3\CO[C@@H]4[C@H](O)C(C)=C[C@@H](C(=O)O1)[C@]34O)O2`, the Potency in assay [1] was 21.9 µM (active); in assay [2] it was 16 µM (active); in assay [3] it was 9.77 µM (active); in assay [4], 4.9 µM (active); in assay [6] it was 9.77 µM (active); in assay [7], 11 µM (active). The Potency in assay [8] was 6.92 µM (active); in [9] it was 15.5 µM (active); in assay [10] it was 4.36 µM (active); in [20] it was 13.8 µM (active); in [11] it was 15.5 µM (active); in [12] it was 9.77 µM (active). Besides, the Potency in assay [13] is 9.77 µM (active). In addition, the Potency result in assay [5] and in assay [14] was “inactive” each time.
